The values below come from the supplement of paper PMC11732987, “Enantioselective OTUD7B fragment discovery through chemoproteomics screening and high-throughput optimisation” (Communications Chemistry, 2025).

What all share (test): log2 ratio of Biotin-Ahx-Ub-VS probe labelling (fragment/DMSO); higher = less target engagement (more negative = stronger competition), active = hit call of the paper (q ≤ 0.05, log2 ratio ≤ -1)
Common to all, as to details: compound concentration: 200 uM; treatment time: 3 h

Assay [1] addresses T1, USP19 (UniProt O94966).
T1 sequence (whole entry): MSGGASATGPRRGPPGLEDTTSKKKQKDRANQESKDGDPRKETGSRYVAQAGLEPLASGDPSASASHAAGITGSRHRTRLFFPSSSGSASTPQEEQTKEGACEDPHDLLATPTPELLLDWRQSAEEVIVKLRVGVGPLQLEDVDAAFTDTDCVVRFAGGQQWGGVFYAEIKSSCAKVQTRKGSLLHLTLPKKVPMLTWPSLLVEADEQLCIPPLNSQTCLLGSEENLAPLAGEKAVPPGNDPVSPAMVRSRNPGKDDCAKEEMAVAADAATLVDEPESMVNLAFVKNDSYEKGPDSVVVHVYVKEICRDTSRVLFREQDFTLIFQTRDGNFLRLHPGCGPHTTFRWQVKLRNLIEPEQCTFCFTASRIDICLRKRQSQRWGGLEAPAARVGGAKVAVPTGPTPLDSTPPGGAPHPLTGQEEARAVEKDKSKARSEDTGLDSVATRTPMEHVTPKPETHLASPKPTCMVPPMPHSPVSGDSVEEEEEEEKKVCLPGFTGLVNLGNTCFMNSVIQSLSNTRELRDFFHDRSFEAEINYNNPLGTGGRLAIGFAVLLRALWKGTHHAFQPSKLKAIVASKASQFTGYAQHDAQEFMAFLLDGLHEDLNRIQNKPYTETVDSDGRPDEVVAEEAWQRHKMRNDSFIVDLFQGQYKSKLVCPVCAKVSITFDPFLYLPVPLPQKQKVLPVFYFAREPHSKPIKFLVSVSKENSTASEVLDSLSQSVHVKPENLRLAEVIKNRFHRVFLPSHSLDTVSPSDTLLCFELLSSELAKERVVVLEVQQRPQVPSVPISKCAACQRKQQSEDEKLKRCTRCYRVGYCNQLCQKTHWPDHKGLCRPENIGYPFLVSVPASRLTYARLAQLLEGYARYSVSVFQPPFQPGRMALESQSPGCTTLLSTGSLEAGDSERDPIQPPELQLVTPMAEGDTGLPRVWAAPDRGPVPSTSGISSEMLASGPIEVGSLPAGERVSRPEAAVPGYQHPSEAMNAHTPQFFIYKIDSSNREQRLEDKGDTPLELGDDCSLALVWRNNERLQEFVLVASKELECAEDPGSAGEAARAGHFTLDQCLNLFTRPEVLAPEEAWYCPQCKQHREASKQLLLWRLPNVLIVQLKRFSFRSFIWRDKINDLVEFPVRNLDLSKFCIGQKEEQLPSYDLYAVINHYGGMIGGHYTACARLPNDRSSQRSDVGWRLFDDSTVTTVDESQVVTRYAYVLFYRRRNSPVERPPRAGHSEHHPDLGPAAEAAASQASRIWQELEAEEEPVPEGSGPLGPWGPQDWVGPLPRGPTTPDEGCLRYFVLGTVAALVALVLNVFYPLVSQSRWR
The method in brief:
(§1)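 Labelled DUBs from HEK293T lysate were NeutrAvidin-enriched, digested with LysC and trypsin, and run by diaPASEF LC-MS/MS. Before that, each 495 µg sample in Tris/CHAPS/IGEPAL buffer with protease inhibitors was treated in triplicate with fragment at 200 µM or vehicle for 3 h, then with Biotin-Ahx-Ub-VS at 0.5 µM final for 1 h. Values are average log2 ratios of fragment over vehicle by unpaired t-test, based on global-median-normalised Spectronaut label-free quantities from proteins with ≥2 unique peptides.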

Assay [2] deals with USP24 (UniProt Q9UPU5). The method in brief:
as §1

In assay [3] the target is T2, USP25 (UniProt Q9UHP3).
T2 sequence (whole entry): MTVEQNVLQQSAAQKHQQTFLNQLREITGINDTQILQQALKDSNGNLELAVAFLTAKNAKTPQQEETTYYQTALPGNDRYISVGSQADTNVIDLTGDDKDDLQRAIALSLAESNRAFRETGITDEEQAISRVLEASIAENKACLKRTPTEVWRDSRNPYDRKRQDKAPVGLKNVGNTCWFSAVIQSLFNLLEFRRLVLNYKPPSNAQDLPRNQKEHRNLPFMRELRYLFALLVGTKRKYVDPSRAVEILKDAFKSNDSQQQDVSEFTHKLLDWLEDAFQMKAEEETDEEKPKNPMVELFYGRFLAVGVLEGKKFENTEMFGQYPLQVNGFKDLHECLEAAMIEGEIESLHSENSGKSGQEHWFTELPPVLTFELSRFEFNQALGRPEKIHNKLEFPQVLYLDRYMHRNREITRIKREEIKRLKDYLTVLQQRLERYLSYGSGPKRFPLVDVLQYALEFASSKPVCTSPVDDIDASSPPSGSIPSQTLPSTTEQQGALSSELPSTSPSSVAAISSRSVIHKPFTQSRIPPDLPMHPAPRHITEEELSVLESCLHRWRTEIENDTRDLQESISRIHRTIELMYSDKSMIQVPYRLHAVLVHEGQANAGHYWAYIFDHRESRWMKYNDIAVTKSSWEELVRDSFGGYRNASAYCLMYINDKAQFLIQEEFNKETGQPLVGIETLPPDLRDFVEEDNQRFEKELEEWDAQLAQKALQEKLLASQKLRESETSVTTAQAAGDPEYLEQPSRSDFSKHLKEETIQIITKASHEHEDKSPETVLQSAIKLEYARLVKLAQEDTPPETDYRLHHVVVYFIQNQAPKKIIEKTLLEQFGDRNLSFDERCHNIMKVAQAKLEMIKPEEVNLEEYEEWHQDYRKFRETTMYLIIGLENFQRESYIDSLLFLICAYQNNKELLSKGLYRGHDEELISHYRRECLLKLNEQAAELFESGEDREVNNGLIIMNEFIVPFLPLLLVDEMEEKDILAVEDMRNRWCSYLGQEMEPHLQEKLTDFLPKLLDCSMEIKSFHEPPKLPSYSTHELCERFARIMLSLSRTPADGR
In a few lines:
as §1

Assay [4] concerns the target T3, USP28 (UniProt Q96RU2).
T3 sequence (whole entry): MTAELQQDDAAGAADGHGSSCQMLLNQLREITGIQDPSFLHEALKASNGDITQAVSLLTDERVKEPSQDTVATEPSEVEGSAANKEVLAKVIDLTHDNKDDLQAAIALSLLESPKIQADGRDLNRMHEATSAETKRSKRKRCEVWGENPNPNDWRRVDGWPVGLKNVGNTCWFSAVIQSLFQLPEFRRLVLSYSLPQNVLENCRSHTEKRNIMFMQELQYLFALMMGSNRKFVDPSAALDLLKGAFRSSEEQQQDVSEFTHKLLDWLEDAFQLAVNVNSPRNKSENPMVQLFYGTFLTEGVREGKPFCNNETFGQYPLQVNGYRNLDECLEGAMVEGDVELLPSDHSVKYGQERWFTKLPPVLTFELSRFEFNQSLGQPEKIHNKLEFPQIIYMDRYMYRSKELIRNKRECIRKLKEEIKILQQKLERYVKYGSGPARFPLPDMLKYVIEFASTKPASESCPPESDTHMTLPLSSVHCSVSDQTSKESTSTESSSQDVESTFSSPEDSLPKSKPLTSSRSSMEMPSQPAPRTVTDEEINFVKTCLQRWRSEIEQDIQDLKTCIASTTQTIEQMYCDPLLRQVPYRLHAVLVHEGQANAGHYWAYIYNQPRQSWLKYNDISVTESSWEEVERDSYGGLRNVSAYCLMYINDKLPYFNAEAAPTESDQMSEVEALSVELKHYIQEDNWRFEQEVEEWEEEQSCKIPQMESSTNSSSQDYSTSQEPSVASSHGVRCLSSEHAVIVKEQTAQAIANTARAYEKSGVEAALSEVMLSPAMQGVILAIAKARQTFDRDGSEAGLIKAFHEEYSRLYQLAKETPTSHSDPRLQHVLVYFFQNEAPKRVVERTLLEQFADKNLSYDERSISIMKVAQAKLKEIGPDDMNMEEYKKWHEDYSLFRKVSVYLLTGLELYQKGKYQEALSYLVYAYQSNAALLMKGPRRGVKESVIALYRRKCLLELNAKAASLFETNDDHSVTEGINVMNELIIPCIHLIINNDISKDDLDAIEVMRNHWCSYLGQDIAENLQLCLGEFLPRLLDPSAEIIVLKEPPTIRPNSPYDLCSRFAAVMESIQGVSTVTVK
In a few lines:
as §1

SMILES strings stand for the structures. Values without a mark were called inactive.

Chain of USP24 (Q9UPU5 whole entry): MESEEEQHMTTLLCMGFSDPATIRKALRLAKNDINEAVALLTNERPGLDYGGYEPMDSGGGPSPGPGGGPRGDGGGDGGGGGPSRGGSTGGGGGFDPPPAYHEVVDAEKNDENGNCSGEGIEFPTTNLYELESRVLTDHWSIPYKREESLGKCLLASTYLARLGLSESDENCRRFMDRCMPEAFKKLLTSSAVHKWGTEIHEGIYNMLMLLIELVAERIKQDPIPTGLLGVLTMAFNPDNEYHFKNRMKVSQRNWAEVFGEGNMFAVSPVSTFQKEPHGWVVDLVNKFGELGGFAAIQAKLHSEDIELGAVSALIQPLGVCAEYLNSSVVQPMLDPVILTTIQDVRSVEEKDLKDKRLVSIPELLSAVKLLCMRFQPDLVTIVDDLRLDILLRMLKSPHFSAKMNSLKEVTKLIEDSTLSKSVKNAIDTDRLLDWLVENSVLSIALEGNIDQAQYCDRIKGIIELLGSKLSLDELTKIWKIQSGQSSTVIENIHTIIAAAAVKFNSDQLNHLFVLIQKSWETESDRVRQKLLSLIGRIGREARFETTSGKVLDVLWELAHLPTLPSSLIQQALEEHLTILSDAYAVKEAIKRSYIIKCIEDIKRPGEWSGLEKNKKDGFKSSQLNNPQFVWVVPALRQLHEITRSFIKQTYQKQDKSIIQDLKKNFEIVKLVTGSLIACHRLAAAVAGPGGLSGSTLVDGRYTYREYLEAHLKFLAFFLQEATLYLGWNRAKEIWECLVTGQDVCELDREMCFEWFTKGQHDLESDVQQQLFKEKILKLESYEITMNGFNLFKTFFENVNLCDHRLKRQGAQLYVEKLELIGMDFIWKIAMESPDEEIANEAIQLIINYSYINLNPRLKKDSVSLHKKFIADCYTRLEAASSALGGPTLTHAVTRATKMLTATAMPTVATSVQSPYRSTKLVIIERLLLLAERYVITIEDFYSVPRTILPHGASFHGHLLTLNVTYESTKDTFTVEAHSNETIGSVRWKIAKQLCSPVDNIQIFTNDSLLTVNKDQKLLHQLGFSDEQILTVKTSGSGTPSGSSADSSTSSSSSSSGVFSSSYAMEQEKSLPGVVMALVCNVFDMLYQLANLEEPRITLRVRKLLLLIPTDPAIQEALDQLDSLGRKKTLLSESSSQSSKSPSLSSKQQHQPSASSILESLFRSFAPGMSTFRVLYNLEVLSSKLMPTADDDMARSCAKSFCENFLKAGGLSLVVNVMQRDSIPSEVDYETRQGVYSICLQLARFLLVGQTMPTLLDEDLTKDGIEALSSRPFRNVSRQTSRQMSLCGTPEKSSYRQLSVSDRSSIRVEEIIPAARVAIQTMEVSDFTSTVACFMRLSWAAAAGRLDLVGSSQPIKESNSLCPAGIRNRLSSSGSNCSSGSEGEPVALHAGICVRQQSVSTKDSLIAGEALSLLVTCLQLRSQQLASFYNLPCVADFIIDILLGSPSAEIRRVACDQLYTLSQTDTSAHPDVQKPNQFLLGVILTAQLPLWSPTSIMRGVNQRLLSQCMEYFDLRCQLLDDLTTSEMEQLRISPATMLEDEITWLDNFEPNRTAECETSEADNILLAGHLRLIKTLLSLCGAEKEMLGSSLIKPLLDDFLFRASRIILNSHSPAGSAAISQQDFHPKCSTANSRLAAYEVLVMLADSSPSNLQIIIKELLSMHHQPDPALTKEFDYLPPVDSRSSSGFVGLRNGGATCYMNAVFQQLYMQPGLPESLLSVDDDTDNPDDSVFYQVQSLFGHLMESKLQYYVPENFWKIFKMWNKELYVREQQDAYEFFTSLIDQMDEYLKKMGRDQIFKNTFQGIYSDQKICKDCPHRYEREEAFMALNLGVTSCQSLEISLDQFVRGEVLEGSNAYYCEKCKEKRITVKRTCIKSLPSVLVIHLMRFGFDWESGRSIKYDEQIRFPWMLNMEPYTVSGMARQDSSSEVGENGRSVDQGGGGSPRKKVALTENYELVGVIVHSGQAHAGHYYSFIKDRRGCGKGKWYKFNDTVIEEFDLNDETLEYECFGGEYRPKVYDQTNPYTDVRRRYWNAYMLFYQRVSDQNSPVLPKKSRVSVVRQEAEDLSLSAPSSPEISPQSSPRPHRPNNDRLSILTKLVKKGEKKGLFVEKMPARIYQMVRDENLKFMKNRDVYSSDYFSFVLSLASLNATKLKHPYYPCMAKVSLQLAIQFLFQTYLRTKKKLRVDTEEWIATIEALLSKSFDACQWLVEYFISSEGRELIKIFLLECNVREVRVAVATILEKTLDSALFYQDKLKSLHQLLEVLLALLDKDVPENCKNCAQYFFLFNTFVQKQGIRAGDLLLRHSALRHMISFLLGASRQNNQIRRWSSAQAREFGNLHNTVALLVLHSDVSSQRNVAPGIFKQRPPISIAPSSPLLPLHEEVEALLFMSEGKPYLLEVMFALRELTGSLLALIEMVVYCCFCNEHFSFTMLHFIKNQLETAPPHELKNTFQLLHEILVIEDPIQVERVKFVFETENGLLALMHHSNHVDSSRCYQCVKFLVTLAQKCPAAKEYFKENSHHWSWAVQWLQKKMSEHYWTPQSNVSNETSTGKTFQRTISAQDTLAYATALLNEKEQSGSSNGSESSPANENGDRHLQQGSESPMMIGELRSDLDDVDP

`CS(=O)(=O)c1ccc(NC(=O)CCl)cc1`: the “log2 ratio of Biotin-Ahx-Ub-VS probe labelling” value in assay [1] was -0.223; in assay [2], -0.247; in assay [3] it was -1.74 (active); in assay [4], -1.38 (active).
